Growth inhibition data for five compounds are collected here from the supplement of paper PMC5641865, “A screen for kinase inhibitors identifies antimicrobial imidazopyridine aminofurazans as specific inhibitors of the Listeria monocytogenes PASTA kinase PrkA” (The Journal of Biological Chemistry, 2017).

Structures are written as SMILES. ± gives the standard deviation of the averaged measurements.
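Further: End-point A600 read in BHI broth at 37 °C with 2% DMSO, inhibition computed as (1 − OD with compound plus ceftriaxone ÷ OD with ceftriaxone only) × 100.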

This test concerns Listeria monocytogenes 10403S. The test is described as follows: growth inhibition relative to ceftriaxone-alone control; higher = stronger potentiation of ceftriaxone growth inhibition. As to conditions: 10 µM; ceftriaxone 1 ug/ml; 12 h.
On to `CCCNC(=O)Nc1ccc(Oc2ncnc3cc(OC)c(OC)cc23)cc1Cl`, for which the growth inhibition is 12.7 ± 1.9%.
In the case of `NS(=O)(=O)c1ccc(N/N=C2\C(=O)Nc3cccc(CCc4ccncc4)c32)cc1`, the growth inhibition was -4.56 ± 8.2%.
For `N#Cc1ccc2c(-c3ccnc(NC4CC4)n3)c(-c3ccc(F)cc3)nn2c1` the value was 7 ± 2.3%; for `OCCn1cc(-c2ccc3c(c2)CC/C3=N\O)c(-c2ccncc2)n1`, 83 ± 8.8%; for `CC(C)(CO)CNC(=O)c1ccc2c(c1)/C(=N/Nc1ccc(S(N)(=O)=O)cc1)C(=O)N2`, -13.4 ± 16%.
